# Shown are actives, neighbours in structure and some others; about 3.1% of the full set was active somewhere.
# TSHR antagonist = antagonists of human thyroid stimulating hormone receptor. P16473. TSHR-expressing cells, TSH-stimulated cAMP HTRF, 2 h; stronger effect = lower value. activity change, negative = inhibition, % at 11.5 µM. 330,000 compounds, 0.2% hits. AID 504810;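 active = activity change below a set negative limit, meaning inhibition stronger than a set level, cut at about -70% in these data; inconclusive = activity change between two set negative limits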; note: % is set by controls: 0 for no effect and ±100 for the full control effect
#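 Read-out is FRET at 665 nm (cryptate excitation 337 nm) from a cryptate-tagged anti-cAMP antibody, competed by cell cAMP against cAMP-d2. Compounds are tested on freshly harvested TSHR cells challenged with 4nM TSH (EC80) for 2 hours at 37 deg C.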
# VDR inh = blocks the human vitamin D receptor; P11473; VDR-SRC2-3 peptide fluorescence polarization, 2 h; Potency, µM, without a hit: max response, negative = inhibition, usual class: inhibitors; 400,000 compounds, 0.93% hits; AID 504847; note: potency is the fitted concentration of half-maximal effect; % is set by controls: 0 for no effect and ±100 for the full control effect
#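 Measured by FP: displacement of SRC2-3 coactivator peptide from VDR by library compounds, following a two-hour ambient incubation.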
# TSG101-PTAP inh = blocks PTAP/TSG101 interaction to inhibit HIV-1 budding | AID 493005 | Fluorescence polarization, FITC-PTAP peptide / Tsg101 binding | Potency, µM (highest dose often 115 µM), for inactives: at the top dose activity change, negative = inhibition, usual class: inhibitors | 340,000 tested, under 10 active | Q99816; active = well fitted inhibition curve with a large enough effect in the main read-out, with a control signal flat, not every such curve was filed as active; inconclusive = small, poorly fitted or top-dose-only effect, or effect the other way, or a change in a side signal; inactive = no such curve, though single readings can be large or run the other way; note: potency is the fitted concentration of half-maximal effect; % of control where 0% means no effect
#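 FP read-out: FITC-PTAP peptide, 50 nM final, binding Tsg101 binding domain, 10 uM final; 20 min, r.t.; 10 mM HEPES pH 7.5, 0.15 M NaCl, 0.01% Tween 20, 3 mM EDTA, 0.1 mM TCEP.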
# PLK1 PBD inh = PLK1 (human) polo-box domain binding inhibition. 360,000 compounds, 2.8% hits. Potency, µM, inactives show max response, negative = inhibition, most hits filed as inhibitors. P53350. Plk1 PBD binding of FITC phosphopeptide, fluorescence polarization; note: potency is the fitted concentration of half-maximal effect; series mostly up to about 57 µM; % is set by controls: 0 for no effect and ±100 for the full control effect; nearly all actives have a fitted effect of over 65% in size
# Target sequence (P53350 whole entry, looked up, the tested form may be a part): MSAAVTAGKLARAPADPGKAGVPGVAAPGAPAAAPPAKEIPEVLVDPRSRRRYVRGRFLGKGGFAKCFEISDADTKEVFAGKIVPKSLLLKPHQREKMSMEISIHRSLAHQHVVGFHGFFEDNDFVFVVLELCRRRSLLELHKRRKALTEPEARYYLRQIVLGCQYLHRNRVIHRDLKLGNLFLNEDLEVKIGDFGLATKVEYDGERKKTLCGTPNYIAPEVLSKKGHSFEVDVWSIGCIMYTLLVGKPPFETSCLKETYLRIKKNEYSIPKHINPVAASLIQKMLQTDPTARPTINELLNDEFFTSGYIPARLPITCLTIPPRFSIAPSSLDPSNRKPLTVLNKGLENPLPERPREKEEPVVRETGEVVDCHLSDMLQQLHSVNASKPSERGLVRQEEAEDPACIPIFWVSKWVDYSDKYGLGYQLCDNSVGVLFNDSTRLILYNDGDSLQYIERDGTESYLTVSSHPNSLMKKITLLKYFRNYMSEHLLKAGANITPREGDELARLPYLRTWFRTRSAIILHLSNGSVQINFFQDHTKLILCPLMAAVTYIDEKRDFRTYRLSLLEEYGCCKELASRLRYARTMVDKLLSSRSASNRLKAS
# uPA surface inh = blocks generation of uPA at the cell surface; 330,000 compounds, 0.31% hits; Potency, µM (highest dose often 38.3 µM), inactives show top-dose activity change, negative = inhibition, hits mostly inhibitors; cell surface uPA generation assay, qHTS; active = well fitted inhibition curve with a large enough effect; inconclusive = small, poorly fitted or top-dose-only effect; inactive = no such curve, though single readings can be large or run the other way; tested in mouse RAW 264.7 cells; note: potency is the fitted concentration of half-maximal effect; % is set by controls: 0 for no effect and ±100 for the full control effect; nearly all actives have a fitted effect of over 55% in size
# Starred values were filed as active, the others as inactive; ? = inconclusive; . = no result given; ! = a repeat was not active. Unless noted, calls come from the whole dose curve; as a rule, active = well fitted curve in the direction sought with a large enough effect; inconclusive = small, poorly fitted or top-dose-only effect, or another doubt; inactive = no such curve, though single readings can be large; an effect the other way counts as inactive or inconclusive.
SMILES,TSHR antagonist,VDR inh,TSG101-PTAP inh,PLK1 PBD inh,uPA surface inh
CCn1c(N)c(C(=O)NCC2CCCO2)sc1=S (centres undefined),32,35µM*,-7%,4.7µM*,1%
CC(=O)NCCNc1ncncc1-c1ccccc1CN(C)C,.,0%,.,.,.
O=C(NCC1CCCO1)c1ccc2c(c1)N(Cc1ccccc1)C(=O)CS2=O (centres undefined),13,?,0%,7.5µM*,15%
COc1ccc(C2CC23N=C(c2ccccc2)OC3=O)cc1 (centres undefined),7,?,-5%,17µM*,9%
Cc1ccccc1CC1(CO)CCCN(C(=O)c2ccc3ncccc3c2)C1 (centres undefined),9,40µM*,-4%,2.7µM*,-2%
CCN(CC)c1ccc(/C=N/Nc2cccc(C)c2)c(O)c1,4,?,-10%,?,5%
Cc1ccc(-c2cc(NC(=O)CCl)n(-c3ccccc3)n2)cc1,22,?,-6%,27µM*,-14%
O=C(CN1C(=O)COc2ccc(S(=O)(=O)N3CCCCCC3)cc21)N1CCN(c2ccc(F)cc2)CC1,.,1%,.,.,.
Cc1cc(C)cc(NC(=O)CCS(=O)(=O)c2ccc3nc(C)sc3c2)c1,.,3%,.,.,.
COc1cccc(C(=S)N2CCCC2)c1OC,7,?,-3%,24µM*,6%
Cc1cccc(NCc2ccc(O)c3ncccc23)c1C,-8,?,1%,6µM*,-19%
O=C1CCCC/C1=C/Nc1cccc(C(F)(F)F)c1,-1,3%,-4%,-11%,15%
Cc1ccc(CC2(C)C(=O)Nc3c(Cl)cccc32)cc1 (centres undefined),.,.,.,-3%,.
O=[N+]([O-])c1ccccc1/C=C/c1ccc2ccccc2n1,4,0%,4%,27µM*,-5%
CCOc1ccccc1NC(=S)Nn1cnnc1,10,40µM*,-3%,2.4µM*,-6%
O=C(NCc1ccccc1)NC1(C(=O)N2CCCC2)CCCCC1,2,11%,-5%,2%,-5%
CC(C)C[C@H](NC(=O)[C@H](Cc1ccccc1)n1c(=O)[nH]c2ccccc2c1=O)C(=O)N1CCC(C(=O)O)CC1,3,-16%,-3%,-6%,8%
O=C(c1cc(COc2c(F)cccc2F)on1)N1CCN(C2CCCCC2)CC1,-11,-4%,-2%,24µM*,4%
COC(=O)c1ccccc1NC1=C/C(=N\S(=O)(=O)c2cccs2)c2ccccc2C1=O,19,?,-6%,19µM*,-11%
Cc1cccc(NC(=O)CSc2nnc([C@H](C)NC(=O)OC(C)(C)C)o2)c1C,-4,?,-2%,27µM*,-2%
CCn1ccc2cc(S(=O)(=O)N3CCCN(C(=O)Nc4ccccc4OC)CC3)ccc21,.,-9%,.,.,.
COc1ccc(-n2sc3c(c2=S)-c2cc(OC)ccc2NC3(C)C)cc1,7,2%,1%,24µM*,-5%
O=C(CNS(=O)(=O)c1ccccc1)N/N=C\c1ccc(Cl)cc1,18,-18%,2%,24µM*,1%
NN/C(=C\[N+](=O)[O-])Nc1ccc(Cl)cc1,-14,-6%,-2%,12µM*,3%
CCn1cc2nc(SCc3cccc(OC)c3)n(Cc3ccc(Cl)cc3)c(=O)c2n1,.,-15%,.,.,.
SMILES,TSHR antagonist,VDR inh,TSG101-PTAP inh,PLK1 PBD inh,uPA surface inh
CCOC(=O)CC(NCc1ccc(OC)c(OCC)c1)c1ccc(C)cc1 (centres undefined),-11,-11%,0%,21µM*,1%
CCOc1ccc(CC(=O)NCCS(=O)(=O)N2CCN(c3ccc(OC)cc3)CC2)cc1,.,9%,.,.,.
O=C(NCCC1=CCCCC1)C1CCN(C(=O)N2CCOc3ccc(Cl)cc32)CC1,.,-2%,.,.,.
C[C@@]12CCc3occc3[C@H]1CC[C@]13CC(=O)[C@@H](CC[C@H]12)C3,.,9%,.,.,.
Cc1cc(C)c(S(=O)(=O)Nc2cc(Cl)c3oc4c(c3c2)C(=O)CCC4)cc1C,.,9%,.,.,.
COc1ccc(-c2ccccc2C2C3C=CCCC3(C)C(=O)N2Cc2ccccc2)cc1 (centres undefined),.,79µM*,.,.,.
CC1Cc2cc(S(=O)(=O)NCCC(=O)NCc3ccc(F)cc3)ccc2N1C(=O)C1CC1 (centres undefined),-20,5%,2%,17%,?
CC(=O)Nc1cc(ON=C(C)C)cc([N+](=O)[O-])c1,-1,-2%,-4%,-2%,-15%
COc1ccc(-c2c[n+](CC(=O)OC3CC(C)CCC3C(C)C)c3n2CCC3)cc1 (centres undefined),-15,6%,-7%,-4%,6.3µM*
Cn1c(=O)n(C)c2cc(NS(=O)(=O)c3ccc(C(C)(C)C)cc3)c(NCc3ccccc3)cc21,.,-9%,.,.,.
CCCCNC(=O)CSc1nc2cc3c(cc2c(=O)n1CCCC(=O)NCc1ccc2c(c1)OCO2)OCO3,.,-5%,.,.,.
CC(=O)C1=C(C)N=c2s/c(=C/c3ccc4c(c3)OCO4)c(=O)n2C1c1ccc(N(C)C)cc1 (centres undefined),.,32µM*,3%,27µM*,-1%
Cc1ccccc1NC(=S)Nn1cnnc1,-9,?,-1%,15µM*,-3%
COc1ccc(-n2c(=O)c(CCc3ccccc3)nc3cnc(N4CCN(C)CC4)nc32)cc1,.,-3%,.,.,.
COc1ccc(CNC(=O)c2cc(-c3ccc(OC)c(OC)c3)nc3n[nH]c(-c4ccc(C)cc4)c23)cc1,.,0%,.,.,.
COc1ccc(S(=O)(=O)Nc2nnc(C(C)(C)C)s2)cc1,-4,?,-5%,7.5µM*,2%
COC(=O)/C(=C/c1c[nH]c2ccccc12)[N+](=O)[O-],6,-8%,-1%,2.4µM*,3%
Cc1ccc(NS(=O)(=O)c2cc([N+](=O)[O-])ccc2NNC(=S)Nc2cc(C)ccc2C)c(C)c1,16,?,0%,?,-16%
N/C(=N\OC(=O)CSc1ccccc1)c1ccc([N+](=O)[O-])cc1,-23,-1%,-9%,27µM*,?
CC(=O)NCc1ccc(S(=O)(=O)N2CCCN(C)CC2)cc1,10,?,-3%,3.8µM*,-1%
COc1ccccc1NC1=C(Cl)C(=O)N(c2ccccc2)C1=O,-9,-4%,0%,0%,1%
Cc1cccc(-n2c(O)c(C=Nc3cccc(O)c3)c3ccccc3c2=O)n1,-9,?,-4%,15µM*,-8%
O=C(CN1C2=NCCCN2c2ccccc21)c1cccc(Br)c1,11,?,-2%,24µM*,6%
Cc1cnc(NC(=O)COc2ccccc2)s1,-4,-1%,-12%,30µM*,-5%
C=CCOn1c(-n2nc(C)cc2C)nc2ccccc2c1=O,7,-10%,-1%,-17%,2%
COc1ccc(-c2ccnc(-c3ccc(O)cc3)n2)cc1,-3,9%,0%,-2%,-6%
